Data reported in PubChem BioAssay (Tox21).
“And” between values parts separate entries of the source, which are not always exact repeats. Identical values can stand only once. Results filed as inconclusive are left out. Where a structure was tested more than once in an assay, its records may differ in their call. The source made the active and inactive calls. Calls come from the whole dose curve; as a rule, active = well fitted curve in the direction sought with a large enough effect in the repeat runs; inconclusive = weak or mixed curves; inactive = no such curve, though single readings can be large; an effect the other way counts as inactive or inconclusive.

How the values were obtained:
[1] = A CellTox Green Cytotoxicity Assay to monitor cytotoxicity in HEK293 cells - 40 hour (AID 1224871); note: nearly all actives have a fitted effect of over 45% in size; note: potency is the fitted concentration of half-maximal effect
Method in brief: (§1)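 Real-time, in one plate: 600 HEK293 cells/well with dead-cell DNA dye, pinned compound after 5 h, 37 C incubation over 40 h; viable cells give no appreciable fluorescence.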

[2] = qHTS RealTime-Glo MT Cell Viability Assay in HepG2 cells - 8 hour (AID 1224873); note: nearly all actives have a fitted effect of over 55% in size; note: potency is the fitted concentration of half-maximal effect
Method in brief: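 Real-time viability: cells seeded at 600 per well together with NanoLuc and cell-permeant prosubstrate, compounds added after 5 h incubation. Luminescence tracked at 0, 8, 16, 24, 32 and 40 h of exposure.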

[3] = qHTS RealTime-Glo MT Cell Viability Assay in HEK293 cells - 40 hour (AID 1224874); settings: RealTime-Glo luminescence; max response: stronger effect = lower value; note: nearly all actives have a fitted effect of over 50% in size; note: potency is the fitted concentration of half-maximal effect
Method in brief: (§2)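 Kinetic, non-lysing viability readout. Seed HEK293 (600/well) with reagent, incubate 5 h at 37 C/5% CO2, pin 23 nL compound in DMSO, incubate at 37 C, read luminescence at 0, 8, 16, 24, 32, 40 h.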

[4] = A CellTox Green Cytotoxicity Assay to monitor cytotoxicity in HEK293 cells - 24 hour (AID 1224875); note: nearly all actives have a fitted effect of over 45% in size; note: potency is the fitted concentration of half-maximal effect; for activity change: series mostly up to about 77 µM
Method in brief: as §1

[5] = A CellTox Green Cytotoxicity Assay to monitor cytotoxicity in HepG2 cells - 16 hour (AID 1224876); note: nearly all actives have a fitted effect of over 45% in size; note: potency is the fitted concentration of half-maximal effect
Method in brief: (§3)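 Cytotoxicity was tracked as dead-cell DNA fluorescence in HepG2 cells treated with test compounds at 37 C; each time-point value comes from one kinetic series spanning 0, 8, 16, 24, 32 and 40 h.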

[6] = qHTS RealTime-Glo MT Cell Viability Assay in HepG2 cells - 32 hour (AID 1224877); note: nearly all actives have a fitted effect of over 55% in size; note: potency is the fitted concentration of half-maximal effect
Method in brief: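 HepG2 suspension premixed with RealTime-Glo reagents is plated at 600 cells per well and left 5 h at 37 C/5% CO2. Compounds in DMSO then go in, and bioluminescence reflecting viable cell number is recorded over 40 h.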

[7] = A CellTox Green Cytotoxicity Assay to monitor cytotoxicity in HepG2 cells - 24 hour (AID 1224878); note: nearly all actives have a fitted effect of over 45% in size; note: potency is the fitted concentration of half-maximal effect
Method in brief: as §3

[8] = A CellTox Green Cytotoxicity Assay to monitor cytotoxicity in HepG2 cells - 40 hour (AID 1224879); note: nearly all actives have a fitted effect of over 40% in size; note: potency is the fitted concentration of half-maximal effect
Method in brief: as §3

[9] = qHTS RealTime-Glo MT Cell Viability Assay in HEK293 cells - 0 hour (AID 1224880)
Method in brief: as §2

[10] = qHTS RealTime-Glo MT Cell Viability Assay in HEK293 cells - 16 hour (AID 1224872); note: nearly all actives have a fitted effect of over 50% in size; note: potency is the fitted concentration of half-maximal effect
Method in brief: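 Reads taken at 0, 8, 16, 24, 32 and 40 h from the same wells. HEK293 cells (600/well) carried RealTime-Glo reagents from seeding, with compound added after a 5 h settle at 37 C.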
% is set by controls: 0 for no effect and ±100 for the full control effect.

O=C(CCl)CCl
inactive: Potency [2] | Potency [4] | Potency [5] | Potency [6] | outcome [9]
active: Potency [1] 21.9 µM | Potency [3] 18 µM and 21.9 µM | Potency [7] 22.7 µM | Potency [8] 25.5 µM

C=CCOC(=O)C(C)(C)OC(=O)c1cc(-n2c(=O)cc(C(F)(F)F)n(C)c2=O)ccc1Cl
active: Potency [3] 21.5 µM
inactive: Potency [1] | Potency [2] | Potency [4] | Potency [5] | Potency [6] | Potency [7] | Potency [8]

O=C(O)C(F)(F)C(F)(F)C(F)(F)C(F)(F)C(F)(F)C(F)(F)C(F)(F)C(F)(F)F
inactive: Potency [1] | Potency [10] | Potency [4] | Potency [5] | Potency [7] | Potency [8] | outcome [9]

C=CCc1ccccc1O
inactive: Potency [1] | Potency [2] | max response [3] 7.74% | Potency [4] | Potency [5] | Potency [6] | Potency [7] | Potency [8] | outcome [9]

O=C(O)c1cc(I)cc(I)c1I
inactive: Potency [1] | Potency [10] | max response [3] -4.51% | Potency [4] | Potency [5] | Potency [6] | Potency [7] | Potency [8] | outcome [9]

CC(C)(C)N(NC(=O)c1ccc(Cl)cc1)C(=O)c1ccccc1
inactive: Potency [1] | Potency [2] | Potency [4] | Potency [5] | Potency [6] | Potency [7] | Potency [8] | outcome [9]

CCCCCBr
inactive: Potency [1] | Potency [2] | Potency [4] | Potency [5] | Potency [6] | Potency [7] | Potency [8] | outcome [9]

O=[N+]([O-])/C=C/c1ccccc1
inactive: Potency [4] | outcome [9]
active: Potency [10] 4.98 µM and 12.3 µM | Potency [2] 49.8 µM | Potency [3] 6.27 µM and 15.5 µM | Potency [5] 55.8 µM | Potency [6] 22.2 µM and 17.4 µM | Potency [7] 22.2 µM | Potency [8] 12.5 µM

c1ccc2c(c1)sc1ccccc12
inactive: Potency [10] | Potency [2] | max response [3] 0.709% and -2.64% | Potency [4] | Potency [5] | Potency [6] | Potency [7] | Potency [8] | outcome [9]

CCCCCCCCP(=O)(O)O
inactive: Potency [1] | Potency [10] | max response [3] -9.79% | Potency [5] | Potency [6] | Potency [7] | Potency [8]

CCCCCCCCCCCC[N+](C)(C)CCOc1ccccc1
active: Potency [1] 19.5 µM and 23.9 µM | Potency [10] 19.5 µM and 19 µM | Potency [3] 6.92 µM and 9.52 µM | Potency [4] 17.4 µM and 23.9 µM | Potency [5] 24.6 µM and 19 µM | Potency [6] 19.5 µM and 7.56 µM | Potency [7] 15.5 µM and 8.49 µM | Potency [8] 12.3 µM and 6.74 µM
inactive: outcome [9]

C[C@@H]1C[C@@H]([C@H](O)CC2CC(=O)NC(=O)C2)C(=O)[C@@H](C)C1
inactive and 19.5 µM (active): Potency [1]
active: Potency [3] 387 nM and 245 nM and 169 nM
inactive: Potency [5] | Potency [6] | Potency [7] | Potency [8] | outcome [9]

CC(C)CCON=O
inactive: Potency [10] | max response [3] 0.253% | Potency [5] | Potency [6] | Potency [7] | Potency [8] | outcome [9]

CCCC(C)(COC(N)=O)COC(=O)NC(C)C (centres undefined)
inactive: Potency [1] | Potency [10] | max response [3] -11.3% and 0.58% | Potency [5] | Potency [6] | Potency [7] | Potency [8] | outcome [9]

CCCCCCCCCCCCN=C(N)N
inactive: cytotoxicity increase [1] 10.9% [at 2.72 µM] | viability change, negative = cytotoxic [2] -3.99% [at 2.72 µM] | cytotoxicity increase [5] -5.75% [at 2.72 µM] | activity change, negative = cytotoxic [6] -5.5% [at 2.72 µM] | cytotoxicity [7] -6.79% [at 2.72 µM] | cytotoxicity increase [8] -4.41% [at 2.72 µM]
active: Potency [3] 1.07 µM

[Cl-].[Cl-].[Hg+2]
inactive: outcome [9]
active: Potency [1] 21.8 µM and 3.89 µM | Potency [2] 48.8 µM and 3.89 µM | Potency [3] 2.45 µM | Potency [4] 21.8 µM and 8.71 µM | Potency [5] 38.7 µM and 3.89 µM | Potency [6] 54.7 µM and 3.47 µM | Potency [7] 24.4 µM and 3.89 µM | Potency [8] 24.4 µM and 2.45 µM

COP(=O)(OC)OC(Br)C(Cl)(Cl)Br (centres undefined)
inactive: Potency [2] | Potency [4] | Potency [5] | Potency [6] | Potency [7] | Potency [8]

Clc1ccc2ccccc2c1
active: Potency [4] 50.5 µM
inactive: Potency [2] | Potency [5] | Potency [6] | Potency [7] | Potency [8] | outcome [9]

CN(C)c1ccc(N=O)cc1
active: Potency [1] 11 µM and 19.5 µM | Potency [10] 15.5 µM and 21.9 µM | Potency [3] 13.8 µM and 19.5 µM | Potency [6] 34.7 µM | Potency [7] 49.1 µM | Potency [8] 34.8 µM and 12.3 µM
